For ten compounds, Percent Effect results are on record in ChEMBL document CHEMBL3988442, “University of Dundee, Small-Polar-MMV Screening Library” (2021).

Common to all, as to set-up: scale not given: direction of the effect not stated beside the values
Assay [1] deals with Protein translocase subunit SecA (Escherichia coli (strain K12)) (UniProt P10408). Briefly: Assay to Identify E. coli SecA ATPase Inhibitors. The following applies: 30 µM. The class given is functional.
The target in assay [2] is T1, Ubiquitin-activating enzyme e1, putative (Leishmania donovani (strain BPK282A1)) (UniProt E9BSI1).
T1 sequence (whole entry): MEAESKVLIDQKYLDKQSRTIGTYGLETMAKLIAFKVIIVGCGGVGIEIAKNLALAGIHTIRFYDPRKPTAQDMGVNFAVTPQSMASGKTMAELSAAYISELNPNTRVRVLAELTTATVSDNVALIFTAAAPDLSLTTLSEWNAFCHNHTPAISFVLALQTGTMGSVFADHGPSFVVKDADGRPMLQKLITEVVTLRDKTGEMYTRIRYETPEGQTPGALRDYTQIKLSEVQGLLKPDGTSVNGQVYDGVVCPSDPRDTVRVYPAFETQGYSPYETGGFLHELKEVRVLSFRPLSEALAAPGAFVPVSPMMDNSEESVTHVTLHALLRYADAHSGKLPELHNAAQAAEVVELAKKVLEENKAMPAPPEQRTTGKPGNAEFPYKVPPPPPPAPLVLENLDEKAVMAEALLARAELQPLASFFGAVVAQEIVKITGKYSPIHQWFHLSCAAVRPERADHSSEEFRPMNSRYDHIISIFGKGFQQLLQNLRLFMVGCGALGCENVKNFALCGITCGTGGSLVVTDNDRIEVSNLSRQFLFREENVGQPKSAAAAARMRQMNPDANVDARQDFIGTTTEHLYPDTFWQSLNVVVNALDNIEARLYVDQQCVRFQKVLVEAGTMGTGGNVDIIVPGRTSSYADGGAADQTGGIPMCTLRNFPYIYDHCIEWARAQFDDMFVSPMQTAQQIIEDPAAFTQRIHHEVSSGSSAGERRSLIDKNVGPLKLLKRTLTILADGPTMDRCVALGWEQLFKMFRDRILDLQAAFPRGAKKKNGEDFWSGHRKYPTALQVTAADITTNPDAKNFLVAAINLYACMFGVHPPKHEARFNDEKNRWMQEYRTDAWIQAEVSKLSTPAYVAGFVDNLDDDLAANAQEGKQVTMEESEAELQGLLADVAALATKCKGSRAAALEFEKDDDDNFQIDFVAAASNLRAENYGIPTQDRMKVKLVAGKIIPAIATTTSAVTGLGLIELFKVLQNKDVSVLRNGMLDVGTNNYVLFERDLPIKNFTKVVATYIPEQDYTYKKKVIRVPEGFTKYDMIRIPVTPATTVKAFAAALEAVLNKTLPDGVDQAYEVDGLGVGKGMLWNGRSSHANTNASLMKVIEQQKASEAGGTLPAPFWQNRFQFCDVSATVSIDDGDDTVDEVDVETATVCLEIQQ
Briefly: Leishmania donovani Ubiquitin Activating Enzyme (LdE1). In kind it is functional. The note with it: 30 µM.

Assay [3] deals with AMP-activated protein kinase, AMPK (Homo sapiens) (UniProt P54646+O43741+P54619+Q9UGJ0+Q9Y478+Q13131+Q9UGI9). Put plainly: AMP-dependent Kinase enzyme assay. An in vitro enzyme assay that detects ADP turnover that is directly proportional to AMPK activity. This uses naive AMPK that is activated during the assay with MK-8722. The class given is functional. The note with it: 30 µM.

Assay [4] addresses Sialic acid-binding Ig-like lectin 9 (Homo sapiens) (UniProt Q9Y336). Briefly: Hs-Siglec9 ALPHAscreen SOP 20170721. The note with it: 10 µM. (In Alpha technology, singlet oxygen from a donor bead excites a nearby acceptor bead.)
Another assay deals with Trypanosoma cruzi. Briefly: Trypanosoma cruzi phosphomannomutase and mannose-1-phosphate guanylyltransferase assay. The note with it: 10 µM. In kind it is functional.
Assay [5] addresses T2, Arginase-2, mitochondrial (Homo sapiens) (UniProt P78540).
T2 sequence (whole entry): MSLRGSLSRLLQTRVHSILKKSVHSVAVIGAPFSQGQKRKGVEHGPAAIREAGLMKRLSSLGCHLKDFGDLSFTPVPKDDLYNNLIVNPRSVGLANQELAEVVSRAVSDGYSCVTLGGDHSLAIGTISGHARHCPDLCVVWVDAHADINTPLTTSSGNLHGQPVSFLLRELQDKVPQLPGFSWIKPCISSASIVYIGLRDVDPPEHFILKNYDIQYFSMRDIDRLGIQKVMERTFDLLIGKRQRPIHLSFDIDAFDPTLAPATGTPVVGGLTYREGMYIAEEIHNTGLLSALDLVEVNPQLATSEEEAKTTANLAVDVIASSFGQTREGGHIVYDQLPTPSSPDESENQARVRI
Put plainly: in vitro enzyme assay to detect the production of urea directly proportional to the activity of Arginase II. Further: in the data most compounds retested in dose-response had high values. The class given is functional. The note with it: 33.3 µM.

For assay [6], the target named is T3, Proteasome subunit beta (Trypanosoma cruzi) (UniProt O96673).
T3 sequence (whole entry): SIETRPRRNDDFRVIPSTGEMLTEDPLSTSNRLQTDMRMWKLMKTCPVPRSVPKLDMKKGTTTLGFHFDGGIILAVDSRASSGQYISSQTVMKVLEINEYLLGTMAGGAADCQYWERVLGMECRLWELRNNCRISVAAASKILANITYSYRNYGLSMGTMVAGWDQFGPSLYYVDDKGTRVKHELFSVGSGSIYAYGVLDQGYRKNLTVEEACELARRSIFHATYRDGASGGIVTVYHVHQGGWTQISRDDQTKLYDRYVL
Briefly: Trypanosoma cruzi proteasome chymotrypsin-like activity (TcProtChymo) assay. Further: in the data most compounds retested in dose-response had high values. In kind it is functional. The note with it: 9.37 µM.

The species named for the next assay is Homo sapiens. Put plainly: To identify inhibition of the IFN signalling (Jak-Stat) pathway via expression of an eGFP reporter gene under the control of an IFN-stimulated response element (ISRE) containing MxA promoter. The class given is functional. The following applies: 30 µM. In general terms: In a reporter assay the amount or activity of a reporter protein is the signal.

Assay [7] concerns the target T4, Tyrosyl-tRNA synthetase, putative (Trypanosoma cruzi (strain CL Brener)) (UniProt Q4DSP6).
T4 sequence (whole entry): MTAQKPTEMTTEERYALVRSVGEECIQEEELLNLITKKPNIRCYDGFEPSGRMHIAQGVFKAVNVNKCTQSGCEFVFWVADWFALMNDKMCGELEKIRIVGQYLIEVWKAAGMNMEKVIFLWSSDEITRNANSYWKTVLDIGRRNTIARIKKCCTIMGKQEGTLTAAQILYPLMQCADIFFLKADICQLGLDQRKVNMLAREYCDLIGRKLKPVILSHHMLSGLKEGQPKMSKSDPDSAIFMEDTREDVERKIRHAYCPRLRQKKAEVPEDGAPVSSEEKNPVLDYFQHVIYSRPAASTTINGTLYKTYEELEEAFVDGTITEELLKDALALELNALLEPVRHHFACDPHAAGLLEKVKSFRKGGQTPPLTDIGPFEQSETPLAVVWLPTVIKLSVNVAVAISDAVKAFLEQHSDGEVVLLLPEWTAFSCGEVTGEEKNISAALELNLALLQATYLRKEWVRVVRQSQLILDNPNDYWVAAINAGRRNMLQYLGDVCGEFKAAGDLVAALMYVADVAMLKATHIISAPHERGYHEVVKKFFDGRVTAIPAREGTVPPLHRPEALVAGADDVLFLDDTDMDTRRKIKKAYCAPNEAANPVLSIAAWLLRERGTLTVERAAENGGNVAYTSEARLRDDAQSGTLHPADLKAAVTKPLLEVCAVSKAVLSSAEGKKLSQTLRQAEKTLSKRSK
Briefly: Trypanosoma cruzi tyrosyl tRNA synthetase (TcYRS) _High Tyrosine SOP. Further: in the data most compounds retested in dose-response had high values. The class given is functional. The note with it: 30 µM.

Assay [8] deals with T4, Tyrosyl-tRNA synthetase, putative (Trypanosoma cruzi (strain CL Brener)). Put plainly: Trypanosoma cruzi tyrosyl tRNA synthetase (TcYRS) SOP. In kind it is functional. The following applies: 30 µM.
Assay [9] addresses Chromo domain-containing protein 1 (Saccharomyces cerevisiae (strain ATCC 204508 / S288c) (Baker's yeast)) (UniProt P32657). Put plainly: ScCHD-1 Enzyme Inhibition Assay. Further: in the data most compounds retested in dose-response had high values. The following applies: 30 µM. In kind it is functional.

For some assays here: Potency and affinity values are given separately.

Protein translocase subunit SecA (Escherichia coli (strain K12)), sequence (P10408 whole entry): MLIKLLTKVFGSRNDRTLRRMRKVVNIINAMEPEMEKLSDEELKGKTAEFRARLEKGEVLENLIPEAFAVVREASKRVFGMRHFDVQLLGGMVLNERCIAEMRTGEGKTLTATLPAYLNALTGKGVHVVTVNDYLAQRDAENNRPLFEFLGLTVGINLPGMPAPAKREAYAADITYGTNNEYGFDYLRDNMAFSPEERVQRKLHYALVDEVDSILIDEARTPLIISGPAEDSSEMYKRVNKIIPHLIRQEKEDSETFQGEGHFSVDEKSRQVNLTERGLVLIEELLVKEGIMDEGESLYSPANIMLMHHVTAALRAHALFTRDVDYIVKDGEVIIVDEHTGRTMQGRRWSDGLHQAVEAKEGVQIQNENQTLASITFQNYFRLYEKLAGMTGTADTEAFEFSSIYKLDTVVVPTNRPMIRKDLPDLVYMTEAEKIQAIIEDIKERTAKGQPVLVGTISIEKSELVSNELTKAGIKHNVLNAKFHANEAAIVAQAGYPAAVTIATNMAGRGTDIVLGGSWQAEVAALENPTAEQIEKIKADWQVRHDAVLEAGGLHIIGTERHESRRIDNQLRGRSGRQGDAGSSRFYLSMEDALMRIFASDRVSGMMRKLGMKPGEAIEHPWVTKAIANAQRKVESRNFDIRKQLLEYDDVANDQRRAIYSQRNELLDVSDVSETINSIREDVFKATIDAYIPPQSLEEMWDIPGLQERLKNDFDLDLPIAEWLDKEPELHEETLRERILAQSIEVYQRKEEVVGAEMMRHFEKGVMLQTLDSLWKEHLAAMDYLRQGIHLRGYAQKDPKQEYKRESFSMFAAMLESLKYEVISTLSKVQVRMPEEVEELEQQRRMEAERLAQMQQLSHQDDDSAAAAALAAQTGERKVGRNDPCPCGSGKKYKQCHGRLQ
Chromo domain-containing protein 1 (Saccharomyces cerevisiae (strain ATCC 204508 / S288c) (Baker's yeast)), sequence (P32657 whole entry, the tested form may be a part): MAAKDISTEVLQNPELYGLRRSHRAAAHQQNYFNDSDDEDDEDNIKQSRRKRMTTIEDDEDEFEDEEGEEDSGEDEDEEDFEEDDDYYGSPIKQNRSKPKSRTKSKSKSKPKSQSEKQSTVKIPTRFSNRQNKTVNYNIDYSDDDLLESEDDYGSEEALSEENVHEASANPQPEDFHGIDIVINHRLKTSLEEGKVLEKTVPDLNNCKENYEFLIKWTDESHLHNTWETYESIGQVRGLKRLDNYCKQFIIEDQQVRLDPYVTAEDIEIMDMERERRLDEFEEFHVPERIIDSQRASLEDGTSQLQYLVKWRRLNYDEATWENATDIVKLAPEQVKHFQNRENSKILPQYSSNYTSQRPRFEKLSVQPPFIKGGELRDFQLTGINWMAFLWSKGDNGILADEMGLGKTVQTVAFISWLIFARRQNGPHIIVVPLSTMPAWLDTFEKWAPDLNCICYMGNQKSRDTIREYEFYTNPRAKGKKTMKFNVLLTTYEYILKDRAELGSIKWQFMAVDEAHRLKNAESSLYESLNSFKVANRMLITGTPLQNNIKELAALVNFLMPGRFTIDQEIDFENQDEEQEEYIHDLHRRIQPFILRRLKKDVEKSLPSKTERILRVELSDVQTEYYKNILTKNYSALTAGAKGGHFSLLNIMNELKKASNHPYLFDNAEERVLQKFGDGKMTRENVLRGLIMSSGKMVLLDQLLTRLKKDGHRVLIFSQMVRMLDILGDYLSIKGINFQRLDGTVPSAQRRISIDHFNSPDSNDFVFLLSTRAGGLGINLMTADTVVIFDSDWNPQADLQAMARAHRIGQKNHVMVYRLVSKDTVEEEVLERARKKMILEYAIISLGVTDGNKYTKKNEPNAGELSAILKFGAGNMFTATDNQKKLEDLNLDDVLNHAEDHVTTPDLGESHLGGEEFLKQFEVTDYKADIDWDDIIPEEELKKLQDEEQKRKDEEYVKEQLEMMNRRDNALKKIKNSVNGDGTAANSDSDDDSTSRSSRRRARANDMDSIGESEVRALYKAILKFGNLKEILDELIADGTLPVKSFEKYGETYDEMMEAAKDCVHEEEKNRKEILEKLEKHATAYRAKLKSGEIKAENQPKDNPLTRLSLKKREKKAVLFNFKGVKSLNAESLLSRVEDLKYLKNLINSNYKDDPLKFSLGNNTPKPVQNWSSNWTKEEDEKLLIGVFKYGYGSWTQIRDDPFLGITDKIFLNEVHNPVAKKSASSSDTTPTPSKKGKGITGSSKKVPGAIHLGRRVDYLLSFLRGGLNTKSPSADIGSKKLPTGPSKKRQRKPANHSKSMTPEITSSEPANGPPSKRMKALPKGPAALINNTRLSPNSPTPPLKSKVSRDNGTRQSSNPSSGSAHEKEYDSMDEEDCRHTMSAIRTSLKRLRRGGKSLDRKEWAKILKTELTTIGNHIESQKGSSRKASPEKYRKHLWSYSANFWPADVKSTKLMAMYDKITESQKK
Sialic acid-binding Ig-like lectin 9 (Homo sapiens), sequence (Q9Y336 whole entry): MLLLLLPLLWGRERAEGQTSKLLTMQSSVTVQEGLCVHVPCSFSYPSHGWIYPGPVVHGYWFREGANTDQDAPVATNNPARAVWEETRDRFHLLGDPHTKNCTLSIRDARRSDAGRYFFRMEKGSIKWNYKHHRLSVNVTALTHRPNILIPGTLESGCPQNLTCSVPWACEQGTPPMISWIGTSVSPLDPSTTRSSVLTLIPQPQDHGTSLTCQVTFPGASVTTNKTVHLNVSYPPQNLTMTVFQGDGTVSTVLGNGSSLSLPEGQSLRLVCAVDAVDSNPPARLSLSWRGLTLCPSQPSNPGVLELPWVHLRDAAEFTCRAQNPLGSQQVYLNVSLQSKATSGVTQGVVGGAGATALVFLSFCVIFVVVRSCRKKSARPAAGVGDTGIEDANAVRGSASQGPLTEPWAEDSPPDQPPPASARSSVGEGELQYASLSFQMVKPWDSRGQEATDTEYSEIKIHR

With `CC(=O)N1CCC(C(=O)NCCN2CCCCC2)CC1`, the Percent Effect is -1.49% in [1]; 9.72% in assay [2]; -3.56% in assay [3]; -2.74% in assay [4]; 0.875% in the assay with Trypanosoma cruzi; 1.77% in assay [5]. The Percent Effect was 17.5% in assay [6]; -6.46% in the assay listed under Homo sapiens; 4.21% in [7]; 5.13% in assay [8]; -2.32% in assay [9].
For the compound `O=C(NCCCn1cncn1)N1CCCC(N2CCCC2)C1` (stereo not given), the Percent Effect in assay [1] was -3.14%; in assay [2] it was 21.1%; in assay [3], -6.64%; in assay [4] it was -3.21%; in the assay with Trypanosoma cruzi, 3.01%; in assay [5] it was 2.3%. The Percent Effect was 13.4% in assay [6]; 14.6% in the assay listed under Homo sapiens; 5.39% in assay [7]; 19.5% in assay [8]; -10.5% in assay [9].
Take `CC(C)C(C)NC(=O)Nc1ccccc1CN1CCOCC1` (stereo not given): the Percent Effect was -7.45% in assay [1]; 2.7% in assay [2]; 0.895% in [3]; 4.22% in [4]; 1.47% in the assay with Trypanosoma cruzi; 2.23% in [5]. The Percent Effect in assay [6] was 2.66%; in the assay listed under Homo sapiens, -10.3%; in assay [7], 6.45%; in assay [8], 11.1%; in assay [9], -3.52%.
As for `CC1COCCN1Cc1nc(-c2cccc(Br)c2)no1` (stereo not given), the Percent Effect in assay [1] was -3.43%; in assay [2], 13.5%; in assay [3], 7.49%; in assay [4], 1.61%; in the assay on Trypanosoma cruzi it was -8.4%; in [5] it was 2%. In addition, the Percent Effect was 17.7% in assay [6]; 24.7% in the assay listed under Homo sapiens; 0.493% in assay [7]; 1.24% in [8]; -8.7% in assay [9].
Take `COCCNC(=O)CN1CCN(c2nc(C)cs2)C(C)C1` (stereo not given): the Percent Effect in assay [1] is -6.14%; in [2], 16.2%; in [3], -5.78%; in [4], 22%; in the assay on Trypanosoma cruzi, 5.11%; in [5], -1.29%. Further, the Percent Effect in assay [6] is 13.3%; in the assay filed under Homo sapiens, -1.44%; in assay [7], 2.97%; in assay [8], 15.8%; in [9], -7.53%.
`Fc1ccccc1CN1C[C@@H](OCc2ccncc2)[C@H]2OCCC[C@H]21`: the Percent Effect was -4.8% in assay [1]; 10.4% in assay [2]; 6.84% in [3]; 10.2% in assay [4]; 4.62% in the assay with Trypanosoma cruzi; -13.8% in [5]. For the same compound, the Percent Effect in [6] is 5.49%; in the assay filed under Homo sapiens, 6.56%; in assay [7], 7.53%; in assay [8] it was 16.1%; in [9], -1.04%.
Take `COC(=O)c1ccc(S(=O)(=O)NCc2cccnc2N(C)C)cc1`: the Percent Effect in assay [1] was -2.49%; in [2] it was 17.7%; in assay [3], 0.13%; in [4], -11%; with Trypanosoma cruzi, -8.59%; in assay [5] it was -4.18%. In addition, the Percent Effect in assay [6] is 4.67%; in the assay listed under Homo sapiens, 66.2%; in assay [7] it was -16.3%; in [8], 16.5%; in [9], -6.7%.
Turning to `Cc1cccc(CS(=O)(=O)CC(=O)NCCCOC(C)C)c1`, the Percent Effect is -4.74% in assay [1]; 18.2% in assay [2]; -13.1% in assay [3]; 5.88% in assay [4]; 9.74% with Trypanosoma cruzi; 3.92% in assay [5]. Moreover, the Percent Effect in [6] was 4.05%; in the assay filed under Homo sapiens, 23.9%; in assay [7], 7.77%; in assay [8] it was 24.4%; in assay [9], -10.7%.
For `O=C1N(Cc2ccc(F)c(F)c2)CCCC12CCN(C1CCSCC1)C2` (stereo not given), the Percent Effect was -4.12% in assay [1]; -8% in assay [2]; -4.64% in [3]; 30.2% in [4]; 9.25% in the assay with Trypanosoma cruzi; 23.4% in [5]. Further, the Percent Effect in assay [6] amounted to 9.77%; in the assay listed under Homo sapiens, 3.27%; in assay [7], 15.8%; in [8], 25.9%; in assay [9], 0.965%.
For the compound `CN(Cc1cncnc1)Cc1cn2c(n1)CN(C1CCOC1)CC2` (stereo not given), the Percent Effect was -2.37% in assay [1]; 5.33% in assay [2]; -0.62% in assay [3]; 5.52% in assay [4]; -2.51% with Trypanosoma cruzi; -21.7% in assay [5]. Moreover, the Percent Effect is 8.38% in assay [6]; 8.32% in the assay listed under Homo sapiens; 5.21% in assay [7]; 12.5% in assay [8]; -5.82% in assay [9].
